# Source: ChEMBL document CHEMBL3988442, “University of Dundee, Small-Polar-MMV Screening Library” (2021)
# Biological target: AMP-activated protein kinase, AMPK (Homo sapiens) (UniProt P54646+O43741+P54619+Q9UGJ0+Q9Y478+Q13131+Q9UGI9)
# Assay: AMP-dependent Kinase enzyme assay. An in vitro enzyme assay that detects ADP turnover that is directly proportional to AMPK activity. This uses naive AMPK that is activated during the assay with MK-8722
# Assay type: functional
# Design: scale not given: direction of the effect not stated beside the values
# Details: 30 µM
row,Structure (SMILES),Percent Effect
1,CCc1nnc(CN2CCc3ccc(S(N)(=O)=O)cc32)o1,5.08%
2,CN1CCN(c2ccc(F)cc2NC(=O)NCc2ccon2)CC1,4.16%
3,Cc1cc(NCCc2nc(C)c[nH]2)nc(-c2ccccc2O)n1,17.8%
4,Cc1ccc(-c2cn(C3CCN(C(=O)[C@H]4CCCO4)CC3)nn2)cc1,-0.746%
5,COC(=O)CSCc1noc(-c2ccc(C)cc2)n1,-5.29%
6,O=C(Cc1ccc(Cl)s1)Nc1ccc2c(c1)C(=O)NC2=O,68.3%
7,O=C(Nc1ccccc1C(=O)NCCCN1CCOCC1)c1ccco1,0.765%
8,Nc1ncnc2nc(C3CCCCN3)ccc12 (centres undefined),15.5%
9,CCN(C(=O)Cn1cc(NC(=O)C(C)(C)C)cn1)c1ccccc1,-3.26%
10,CC(C)(C)c1cn2c(n1)C(CNCc1ccccn1)CCC2 (centres undefined),-3.66%
11,CCC(C(=O)NCCc1nc(C)cc(C(F)(F)F)n1)n1cccn1 (centres undefined),-8.03%
12,CN(CC(O)C(F)(F)F)C(=O)Nc1cccc(N2CCCC2)c1 (centres undefined),-4.79%
13,COc1cccc(-c2ncc(CN3CC[C@H]4CC[C@@H](C3)N4)s2)c1,7.14%
14,Cc1ncsc1CCN(C)C(=O)CCc1nc2cccnc2n1C,-7.17%
15,Cc1ccccc1C(CC(=O)N1CCc2sccc2C1)NC(N)=O (centres undefined),11.7%
16,CSc1ncccc1C(=O)NC(C)c1cccc(N2CCOC2=O)c1 (centres undefined),-0.0368%
17,O=C(CN1CCC(c2nnc(C(F)(F)F)o2)CC1)Nc1cccc(Cl)c1,-5.71%
18,Cc1cccc(COc2ccc(C(C)NS(N)(=O)=O)cc2)c1 (centres undefined),7.65%
19,CCOCCOC(C)C(=O)Nc1nccn1Cc1ccccc1 (centres undefined),-2.1%
20,COCCN(C)c1cnn(C)c(=O)c1Br,-10.9%

row,Structure (SMILES),Percent Effect
1,NC(=O)C(NC1CCN(Cc2ccc(F)cc2)CC1)c1ccccc1 (centres undefined),-4.88%
2,COCC1CCN(c2ccnc3ccsc23)C1 (centres undefined),4.92%
3,CC(C)c1cc(C(=O)NCCc2nc(-c3cccnc3)n[nH]2)[nH]n1,57.4%
4,Cc1c(C(=O)NC2CCCC2)nnn1-c1ccccc1,-3.83%
5,CN(C)S(=O)(=O)N1CC[C@]2(O)CCN(c3cc(C#N)ccn3)C[C@@H]2C1,-3.03%
6,CC(NCc1cccc(NC(=O)C2CCCCC2)c1)c1cnn(C)c1 (centres undefined),4.61%
7,O=C(c1cccnc1)N1CCOC(Cc2ccccc2Cl)C1 (centres undefined),11%
8,CC(C)NC(=O)C1(Cc2ccccc2-c2cncnc2)CCCNC1 (centres undefined),18.8%
9,Cc1noc(C)c1CCCNC(=O)Nc1ccc2c(c1)COC2,16.7%
10,Cc1ccc(OCc2occc2C(=O)N2CCCCC(N)C2)cc1 (centres undefined),5.88%
11,COc1ccc(CNC(C)c2cnn(C)c2)cc1OC1CCCC1 (centres undefined),8.55%
12,Cn1ccnc1-c1cn(CCCc2nnc(N)s2)nn1,-15.1%
13,Cc1sc(C(=O)N(C)S(C)(=O)=O)cc1-c1ccc(F)cc1,-2.1%
14,CCN1CCN(c2ccccc2NC(=O)NCc2ccon2)CC1,2.14%
15,COC[C@]1(O)CCN(c2cc(N3CCOCC3)ncn2)CC1(C)C,-1.8%
16,CNc1nc(C(=O)N2CCn3nc(C(=O)OC)cc3C2)cs1,-0.197%
17,Cc1nc(CNC(=O)c2cc(COc3ccccc3)[nH]n2)n[nH]1,7.31%
18,CCc1oc(C(=O)NC(C)c2ncn[nH]2)cc1CN1CCCC1 (centres undefined),-1.83%
19,COc1cccc([C@@]2(O)CC[C@@H]3CN(C(=O)c4c[nH]nc4C)C[C@@H]32)c1,10.8%
